PubChem BioAssay (Tox21)
Results filed as inconclusive are left out. The source made the active and inactive calls. Unless noted, the call rests on the fitted dose curve; in most records, active means well fitted curve in the direction sought with a large enough effect in the repeat runs; inconclusive means weak or mixed curves; inactive means no such curve, though single readings can be large; an effect the other way counts as inactive or inconclusive.

Columns and labels:
[1] = molecular target: Progesterone receptor (Homo sapiens) (UniProt P06401); assay: qHTS assay to identify small molecule agonists of the progesterone receptor (PR) signaling pathway (AID 1346784; calls by dose curve; further: nearly all actives have a fitted effect of over 30% in size; further: potency means the concentration at half of the fitted maximal effect)
Procedure, shortened: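 Using charcoal-stripped serum (2%) to limit endogenous steroids, PR-UAS-bla HEK 293T cells received compounds for 16 hr at 37C after 6 hr plating; beta-lactamase FRET fluorescence was recorded following 2 hr substrate loading at room temperature.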

[2] = molecular target: Progesterone receptor (Homo sapiens) (UniProt P06401); assay: qHTS assay to identify small molecule antagonists of the progesterone receptor (PR) signaling pathway (AID 1346795; active means well fitted inhibition curve with a large enough effect in the signal ratio in the repeat runs, not every such curve was filed as active; the % refers to the signal ratio; further: potency means the concentration at half of the fitted maximal effect)
Procedure, shortened: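 Inhibition of R5020-induced (1 nM final) beta-lactamase reporter signal in PR-UAS-bla HEK293T cells was scored by FRET fluorescence after overnight (16 hr) compound treatment.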

[3] = qHTS assay to identify small molecule antagonists of the progesterone receptor (PR) signaling pathway - cell viability counter screen (AID 1346798); further: nearly all actives have a fitted effect of over 50% in size; further: potency means the concentration at half of the fitted maximal effect; on activity change, negative = cytotoxicity: series mostly up to about 92 µM
Procedure, shortened: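 ATP content as viability readout: CellTiter-Glo luminescence, 30 min room temperature, in PR-UAS-bla HEK293T cells after 16 hr compound/R5020 treatment at 37C and 5% CO2.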

[4] = qHTS assay to identify small molecule agonists of the progesterone receptor (PR) signaling pathway - cell viability counter screen (AID 1346799; calls by dose curve; further: nearly all actives have a fitted effect of over 45% in size)
Procedure, shortened: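 Cytotoxicity in PR-bla HEK293T cells: 16 h compound, 37C; CellTiter-Glo added post-FRET read; luminescence after 30 min RT.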

[5] = qHTS assay to identify small molecule antagonists of the TGF-beta/Smad signaling pathway - cell viability counter screen (AID 1346824); further: nearly all actives have a fitted effect of over 50% in size
Procedure, shortened: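 Cytotoxicity counter-screen run in the same wells as the beta-lactamase Smad reporter read: CellTiter-Glo luminescence after 30 min at room temperature. HEK 293T SBE-bla cells had 5 hr compound exposure at 37 C with TGF-beta1 (0.25 ng/mL stock).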

[6] = qHTS assay to identify small molecule agonists of the TGF-beta/Smad signaling pathway - cell viability counter screen (AID 1346829); further: top concentration of the series differs between compounds; nearly all actives have a fitted effect of over 45% in size
Procedure, shortened: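 Here the cytotoxicity of library compounds is measured in SBE-bla HEK 293T cells treated for 5 hr, using CellTiter-Glo added to wells already read for the beta-lactamase reporter.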

[7] = molecular target: Thyrotropin-releasing hormone receptor (Homo sapiens) (UniProt P34981); assay: qHTS assay to identify small molecule antagonists of the thyrotropin-releasing hormone receptor (TRHR) signaling pathway (AID 1346877; active means well fitted inhibition curve with a large enough effect in the repeat runs, not every such curve was filed as active; further: series mostly up to about 51 µM)
Procedure, shortened: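 Intracellular calcium fluorescence, read kinetically every second over 3 min, reports TRH-evoked signalling in HEK293 cells carrying TRHR. Test compounds were added 5 min ahead of a 1 nM TRH challenge.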

[8] = molecular target: Thyrotropin-releasing hormone receptor (Homo sapiens) (UniProt P34981); assay: qHTS assay to identify small molecule agonists of the thyrotropin-releasing hormone receptor (TRHR) signaling pathway (AID 1346891; calls by dose curve;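 further: HEK293 cells expressing TRHR with calcium dye readout; series mostly up to about 58 µM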)
Procedure, shortened: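 In 1536-format, 1500 TRHR-Hek293 cells per well grew 18 h, took up calcium dye for 2 h at 37 °C, received compound, and were read kinetically; 15-point titrations, triplicates.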

[9] = Human pregnane X receptor (PXR) small molecule agonists, qHTS cell viability counter screen (AID 1346977); further: nearly all actives have a fitted effect of over 50% in size
Procedure, shortened: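 Readout is CellTiter-Fluor fluorescence from PXR-Luc HepG2 cells. Plated cells rested 5hr, then were treated with compounds for 24hr at 37C and 5% CO2, with reagent present during the last hour.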

[10] = qHTS assay to identify small molecule agonists of the TGF-beta/Smad signaling pathway (AID 1346859; active means well fitted activation curve with a large enough effect in the signal ratio in the repeat runs, not every such curve was filed as active; the % refers to the signal ratio; further: series mostly up to about 77 µM)
Procedure, shortened: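 Stable Smad binding element-beta-lactamase HEK 293T cells; 5 hr compound exposure at 37 C under 5% CO2; 2 hr room-temperature substrate step; fluorescence excited at 405 nm, collected at 460 nm and 530 nm.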
On the % scale 0 is the no-effect control and ±100 the full control effect.

Sequence of Progesterone receptor (Homo sapiens) (P06401 whole entry, looked up): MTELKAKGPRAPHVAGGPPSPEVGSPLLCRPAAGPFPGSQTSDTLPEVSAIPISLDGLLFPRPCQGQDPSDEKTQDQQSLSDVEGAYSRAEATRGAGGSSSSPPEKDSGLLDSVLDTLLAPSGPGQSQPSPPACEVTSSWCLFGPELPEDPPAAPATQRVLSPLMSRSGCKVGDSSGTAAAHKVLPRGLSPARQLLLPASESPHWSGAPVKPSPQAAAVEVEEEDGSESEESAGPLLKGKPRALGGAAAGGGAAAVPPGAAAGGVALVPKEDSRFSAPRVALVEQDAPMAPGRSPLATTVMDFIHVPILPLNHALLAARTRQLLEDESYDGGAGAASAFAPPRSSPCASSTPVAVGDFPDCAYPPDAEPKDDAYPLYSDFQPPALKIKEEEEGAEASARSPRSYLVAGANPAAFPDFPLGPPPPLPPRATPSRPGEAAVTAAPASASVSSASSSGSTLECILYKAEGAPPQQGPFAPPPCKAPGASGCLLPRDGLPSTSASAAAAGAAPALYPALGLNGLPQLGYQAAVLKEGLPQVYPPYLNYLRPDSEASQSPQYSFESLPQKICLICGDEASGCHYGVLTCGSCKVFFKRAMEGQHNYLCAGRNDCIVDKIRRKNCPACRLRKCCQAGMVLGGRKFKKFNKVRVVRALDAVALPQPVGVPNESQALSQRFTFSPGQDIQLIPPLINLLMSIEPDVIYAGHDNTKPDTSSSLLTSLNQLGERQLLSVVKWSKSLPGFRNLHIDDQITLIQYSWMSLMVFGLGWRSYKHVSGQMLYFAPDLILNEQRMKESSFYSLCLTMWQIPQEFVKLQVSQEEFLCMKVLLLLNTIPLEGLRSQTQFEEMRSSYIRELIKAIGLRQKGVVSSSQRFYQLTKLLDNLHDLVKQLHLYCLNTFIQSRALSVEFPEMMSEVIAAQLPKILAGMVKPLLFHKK
Sequence of Thyrotropin-releasing hormone receptor (Homo sapiens) (P34981 whole entry, looked up): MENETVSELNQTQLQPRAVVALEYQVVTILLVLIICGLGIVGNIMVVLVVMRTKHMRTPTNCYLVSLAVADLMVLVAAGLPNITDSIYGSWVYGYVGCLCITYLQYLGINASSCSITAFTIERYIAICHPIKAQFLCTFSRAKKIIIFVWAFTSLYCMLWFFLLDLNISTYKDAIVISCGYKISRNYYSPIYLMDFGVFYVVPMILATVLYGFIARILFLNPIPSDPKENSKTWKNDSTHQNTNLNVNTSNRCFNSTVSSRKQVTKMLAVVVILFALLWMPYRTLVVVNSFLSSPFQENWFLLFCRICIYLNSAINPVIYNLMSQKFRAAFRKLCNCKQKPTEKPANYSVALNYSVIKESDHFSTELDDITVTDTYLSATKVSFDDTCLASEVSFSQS

COc1ccc(C2C(=O)c3ccccc3C2=O)cc1
inactive: Potency [1] | Potency [2] | Potency [3] | Potency [4] | outcome [5] | Potency [6] | outcome [7] | outcome [8] | Potency [9]

CC(=O)NCCO
inactive: Potency [1] | Potency [2] | Potency [3] | Potency [4] | outcome [5] | Potency [6] | Potency [10] | Potency [9]

O=C(O)c1cccc(Oc2ccccc2)c1
inactive: Potency [1] | Potency [2] | Potency [3] | Potency [4] | outcome [5] | Potency [6] | outcome [7] | outcome [8] | Potency [9]

C=Cc1ccc(OC(C)=O)cc1
inactive: Potency [1] | Potency [2] | Potency [3] | Potency [4] | outcome [5] | Potency [6] | Potency [10] | Potency [9]

c1ccc2sc(SSc3nc4ccccc4s3)nc2c1
inactive: activation [1] -1.06% [at 19 µM] | activity change, negative = inhibition [2] -9.57% [at 18.9 µM] | activity change, negative = cytotoxicity [3] -0.0474% [at 18.9 µM] | activity change, negative = cytotoxicity [4] 5.24% [at 19 µM] | viability change, negative = cytotoxic [5] 3.02% [at 15.8 µM] | activation [10] 3.56% [at 15.8 µM] | activity change, negative = cytotoxicity [9] 14.6% [at 19 µM]

Nc1ccn([C@H]2CS[C@@H](CO)O2)c(=O)n1
inactive: Potency [1] | Potency [2] | Potency [3] | Potency [4] | Potency [10] | Potency [9]

OCC(CO)n1cnc(-c2ccc(F)cc2)c1-c1ccnc(Oc2ccccc2)n1
inactive: Potency [1] | Potency [2] | Potency [3] | outcome [5] | Potency [6] | Potency [10] | outcome [7] | outcome [8] | Potency [9]

O=C(Oc1ccccc1)c1ccc2ccccc2c1O
active: Potency [2] 30.6 µM
inactive: Potency [1] | Potency [3] | outcome [5] | Potency [6] | Potency [10] | outcome [7] | outcome [8] | Potency [9]

Cc1ccc2c(c1)CCCN2
inactive: Potency [1] | Potency [2] | Potency [3] | outcome [5] | Potency [6] | Potency [10] | outcome [7] | outcome [8]

O=C(NC(Cc1cc(=O)[nH]c2ccccc12)C(=O)O)c1ccc(Cl)cc1 (stereo unspecified)
inactive: Potency [1] | Potency [2] | Potency [3] | outcome [5] | Potency [6] | Potency [10] | outcome [7] | outcome [8] | Potency [9]

CC(C)(C)CCCCCCOC(=O)c1ccccc1C(=O)OCCCCCCC(C)(C)C
inactive: Potency [1] | Potency [2] | Potency [3] | outcome [5] | Potency [6] | Potency [10] | outcome [7] | outcome [8] | Potency [9]

CC[C@H]1OC(=O)[C@H](C)[C@@H](O[C@H]2C[C@@](C)(OC)[C@@H](O)[C@H](C)O2)[C@H](C)[C@@H](O[C@@H]2O[C@H](C)C[C@H](N(C)C)[C@H]2O)[C@](C)(O)C[C@@H](C)/C(=N\OCOCCOC)[C@H](C)[C@@H](O)[C@]1(C)O
inactive: Potency [1] | Potency [2] | Potency [3] | outcome [5] | Potency [6] | Potency [10]

C[C@H](CS)C(=O)N1CCC[C@H]1C(=O)O
inactive: Potency [1] | Potency [2] | Potency [3] | Potency [4] | Potency [6] | Potency [10] | outcome [7] | outcome [8] | Potency [9]

CCCCCCCCCCCCCCN(C)C
active: Potency [1] 0.738 µM
inactive: activity change, negative = inhibition [2] 5.91% [at 18.9 µM] | activity change, negative = cytotoxicity [3] 2.26% [at 18.9 µM] | activity change, negative = cytotoxicity [4] 0% [at 19 µM] | viability change, negative = cytotoxic [5] -8.55% [at 15.8 µM] | activation [10] -0.505% [at 15.8 µM] | activity, negative = inhibition [7] 0.781% [at 10.5 µM] | activation [8] 1.06% [at 11.8 µM] | activity change, negative = cytotoxicity [9] 0.682% [at 19 µM]

CC(=O)Oc1cccc(O)c1
inactive: Potency [1] | Potency [2] | Potency [3] | outcome [5] | Potency [6] | Potency [10] | outcome [7] | outcome [8] | Potency [9]

CCCCOC(=O)CCCCC(=O)OCCCC
inactive: Potency [1] | Potency [2] | Potency [3] | Potency [4] | outcome [5] | Potency [10] | outcome [7] | outcome [8] | Potency [9]

O=C1OC[C@H](Cc2cccc(O)c2)[C@H]1Cc1cccc(O)c1
inactive: Potency [1] | Potency [2] | Potency [3] | outcome [5] | Potency [6] | Potency [10] | outcome [7] | outcome [8] | Potency [9]

CS(=O)(=O)c1ccc([C@@H](C[C@H]2CCC(=O)C2)C(=O)Nc2cnccn2)cc1Cl
inactive: Potency [1] | Potency [2] | Potency [3] | outcome [5] | Potency [6] | Potency [10] | outcome [7] | outcome [8] | Potency [9]

CC(C)COC(=O)COc1cc(Cl)c(Cl)cc1Cl
inactive: Potency [1] | Potency [2] | Potency [3] | outcome [5] | Potency [6] | Potency [10] | outcome [7] | outcome [8] | Potency [9]

Cc1cccc2sc(N)nc12
inactive: Potency [1] | Potency [2] | Potency [3] | outcome [5] | Potency [6] | Potency [10] | outcome [7] | outcome [8] | Potency [9]

CC1=CC[C@@]23C[C@@H]1C(C)(C)[C@@H]2CC[C@H]3C
inactive: Potency [1] | Potency [2] | Potency [3] | Potency [4] | Potency [6] | Potency [10] | outcome [7] | outcome [8] | Potency [9]

SCCc1cnccn1
active: Potency [2] 43.3 µM | Potency [3] 30.6 µM
inactive: Potency [1] | outcome [5] | Potency [6] | Potency [10] | outcome [7] | outcome [8] | Potency [9]

C=C(C)c1ccccc1
active: Potency [1] 15.4 µM
inactive: Potency [2] | Potency [3] | outcome [5] | Potency [6] | Potency [10] | outcome [7] | outcome [8] | Potency [9]

O=c1[nH][nH]c(=O)c2cc([N+](=O)[O-])ccc12
inactive: Potency [1] | Potency [2] | Potency [3] | Potency [4] | outcome [5] | outcome [7] | outcome [8] | Potency [9]

CCOC(=O)c1c(N)sc2c1CCN(Cc1ccccc1)C2
inactive: Potency [1] | Potency [2] | Potency [3] | Potency [4] | Potency [6] | outcome [7] | outcome [8] | Potency [9]

CCCOC(=O)c1c(Cl)c(Cl)c(Cl)c(Cl)c1C(=O)OCCC
inactive: Potency [1] | Potency [3] | Potency [4] | Potency [6] | Potency [10] | outcome [7] | outcome [8] | Potency [9]
active: Potency [2] 17.2 µM
